From PubChem BioAssay AID1159580 (chemical genetic matrix, 2015)
Values joined by “and” are separate entries in the source; they are usually repeats but may differ in a detail not shown here. Equal entries are not always repeated. In all, about 5,500 compounds went through this assay and about 2,000 (36%) were called active. Another 18% or so got no clear call; they are omitted. Rule as the data show it: active = normalized growth mostly below about 0.91 (no sharp cut-off); inconclusive = no clear call, values can overlap the other calls; inactive = mostly above about 0.92. This is one part of the list.

Test: chemical genetic growth profiling, strain panel (AID 1159580);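 also: tested at 20 µM; growth read once vehicle control cultures reached saturation at 30 °C; 1 = growth at the plate median or of vehicle wells; lower values mean less growth of the strain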
Details: S. cerevisiae deletion strains, growth OD

Measured: normalized growth

COc1ccc2cc(CCC(C)=O)ccc2c1
inactive: locus YAL013W, strain DEP1, stronger effect = lower value 0.952 | locus YAL021C, strain ccr4, stronger effect = lower value 0.986 | locus YAL026C, strain drs2, stronger effect = lower value 0.996 | locus YAL030W, strain snc1, stronger effect = lower value 0.992 | locus YBL061C, strain skt5, stronger effect = lower value 0.981 | locus YBR009C, strain hhf1, stronger effect = lower value 0.989 | locus YBR021W, strain FUR4, stronger effect = lower value 0.947 | locus YBR023C, strain chs3, stronger effect = lower value 0.977 | locus YBR171W, strain sec66, stronger effect = lower value 0.985 | locus YBR229C, strain ROT2, stronger effect = lower value 0.919 | locus YBR231C, strain swc5, stronger effect = lower value 0.996 | locus YBR279W, strain paf1, stronger effect = lower value 0.993 | locus YCL011C, strain gbp2, stronger effect = lower value 0.983 | locus YCL016C, strain dcc1, stronger effect = lower value 0.997 | locus YCL029C, strain bik1, stronger effect = lower value 0.939 | locus YCL061C, strain MRC1, stronger effect = lower value 1 | locus YCL069W, strain vba3, stronger effect = lower value 0.993 | locus YCR088W, strain abp1, stronger effect = lower value 0.989 | locus YDL005C, strain med2, stronger effect = lower value 1.02 | locus YDL035C, strain GPR1, stronger effect = lower value 0.93 | locus YDL040C, strain nat1, stronger effect = lower value 0.997 | locus YDL074C, strain BRE1, stronger effect = lower value 0.935 | locus YDL101C, strain DUN1, stronger effect = lower value 0.955 | locus YDL134C, strain PPH21, stronger effect = lower value 0.967 | locus YDL185W, strain tfp1, stronger effect = lower value 0.945 | locus YDR001C, strain nth1, stronger effect = lower value 0.994 | locus YDR069C, strain doa4, stronger effect = lower value 1.01 | locus YDR101C, strain arx1, stronger effect = lower value 0.931 | locus YDR137W, strain rgp1, stronger effect = lower value 1.1 | locus YDR150W, strain NUM1, stronger effect = lower value 0.939 | locus YDR159W, strain sac3, stronger effect = lower value 1.03 | locus YDR162C, strain NBP2, stronger effect = lower value 0.943 | locus YDR195W, strain ref2 1.08 | locus YDR297W, strain sur2, stronger effect = lower value 0.99 | locus YDR318W, strain mcm21, stronger effect = lower value 0.93 | locus YDR334W, strain swr1, stronger effect = lower value 1.01 | locus YDR335W, strain msn5, stronger effect = lower value 0.999 | locus YDR388W, stronger effect = lower value 0.942 | locus YDR392W, strain spt3, stronger effect = lower value 0.967 | locus YEL003W, strain gim4, stronger effect = lower value 0.991 | locus YEL037C, strain rad23, stronger effect = lower value 0.991 | locus YEL061C, strain CIN8 (second series), stronger effect = lower value 1 | locus YEL061C, strain CIN8, stronger effect = lower value 0.946 | locus YER015W, strain faa2, stronger effect = lower value 1 | locus YER016W, strain bim1, stronger effect = lower value 0.99 | locus YER110C, stronger effect = lower value 0.901 | locus YER111C, strain swi4, stronger effect = lower value 1 | locus YER155C, strain BEM2, stronger effect = lower value 0.965 | locus YER167W, strain BCK2, stronger effect = lower value 0.92 | locus YFR010W, strain ubp6, stronger effect = lower value 1.01 | locus YGL086W, strain mad1, stronger effect = lower value 0.942 | locus YGL167C, strain pmr1, stronger effect = lower value 0.99 | locus YGL173C, strain kem1, stronger effect = lower value 0.987 | locus YGL227W, strain vid30, stronger effect = lower value 0.999 | locus YGL240W, strain doc1, stronger effect = lower value 0.929 | locus YGL248W, strain PDE1, stronger effect = lower value 0.959 | locus YGL253W, strain hxk2, stronger effect = lower value 0.992 | locus YGR078C, strain PAC10, stronger effect = lower value 0.938 | locus YGR229C, strain SMI1, stronger effect = lower value 0.919 | locus YHR013C, strain ard1, stronger effect = lower value 1.02 | locus YHR027C, strain rpn1, stronger effect = lower value 0.991 | locus YHR030C, strain SLT2, stronger effect = lower value 0.958 and 0.924 | locus YHR079C, strain IRE1 (second series), stronger effect = lower value 0.939 | locus YHR079C, strain IRE1, stronger effect = lower value 0.956 | locus YHR094C, strain hxt1, stronger effect = lower value 0.96 | locus YHR129C, strain ARP1, stronger effect = lower value 0.971 | locus YHR142W, strain chs7, stronger effect = lower value 0.976 | locus YHR200W, strain rpn10, stronger effect = lower value 0.933 | locus YIL066C, strain RNR3, stronger effect = lower value 0.929 | locus YIL073C, strain SPO22, stronger effect = lower value 0.92 | locus YIL125W, strain kgd1, stronger effect = lower value 0.942 | locus YIR030C, strain dcg1, stronger effect = lower value 0.929 | locus YJL092W, strain hpr5, stronger effect = lower value 0.992 | locus YJL095W, strain BCK1 (second series), stronger effect = lower value 0.99 | locus YJL095W, strain BCK1, stronger effect = lower value 0.922 and 0.939 | locus YJL115W, strain asf1, stronger effect = lower value 1.01 | locus YJL129C, strain trk1, stronger effect = lower value 0.97 | locus YJL134W, strain LCB3, stronger effect = lower value 0.958 | locus YJL154C, strain vps35, stronger effect = lower value 0.992 | locus YJL164C, strain tpk1, stronger effect = lower value 0.992 | locus YJL166W, strain qcr8, stronger effect = lower value 0.989 | locus YJL168C, strain set2, stronger effect = lower value 0.957 | locus YJL187C, strain SWE1 (second series), stronger effect = lower value 0.959 | locus YJL187C, strain SWE1, stronger effect = lower value 0.992 | locus YJR043C, strain POL32, stronger effect = lower value 0.917 | locus YJR066W, strain TOR1, stronger effect = lower value 0.926
active: locus YDL192W, strain arf1, stronger effect = lower value 0.91 | locus YDR502C, strain sam2, stronger effect = lower value 0.908 | locus YER155C, strain BEM2 (second series), stronger effect = lower value 0.843 | locus YGL078C, strain dbp3, stronger effect = lower value 0.921 | locus YGR135W, strain pre9, stronger effect = lower value 0.881 | locus YGR252W, strain gcn5, stronger effect = lower value 0.763
